This passage reports cell number and H1.0 immunofluorescence intensity results from the supplement of paper PMC7156485.

Common to all, as to settings: concentration: 10 µM; 24 h
For experiment [1], the system named is HCC1569. Nature of the experiment: cell number relative to DMSO (% of DMSO); higher = more cells (less growth inhibition / toxicity). In short, it runs like this:
(§1)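 Cells were seeded at 800 per well in 384-well plates with RPMI containing 10% FBS; both HCC1569 and TDF lines were used. Compounds were added at 10 µM for 24 h at 37 °C, in triplicate, before fixation in 3.7% formaldehyde and staining with a rabbit anti-H1.0 antibody, an AlexaFluor 647 secondary and DAPI. H1.0 nuclear intensity or cell number is reported as percent of the plate control using the median of replicates, and HCC1569 values were smoothed for positional effects.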

For experiment [2], the system named is TDF. The experiment is described as above. Put shortly: as §1
Experiment [3] concerns TDF. As to the kind of experiment: H1.0 immunofluorescence intensity relative to DMSO (% of DMSO); higher = stronger H1.0 induction, active = 120 or more. Put shortly:
as §1

Experiment [4] deals with HCC1569. As to the kind of experiment: H1.0 immunofluorescence intensity relative to DMSO (% of DMSO); higher = stronger H1.0 induction, active = 140 or more. Put shortly:
as §1
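For H1.0 immunofluorescence intensity relative to DMSO in this document: TDF is a line of transformed human dermal fibroblasts of mesenchymal origin.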
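For cell number relative to DMSO in this document: TDF denotes transformed human dermal fibroblasts of mesenchymal origin.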

With `CNCCC(Oc1ccccc1OC)c1ccccc1.Cl` (stereo unspecified) [Nisoxetine.HCl], the cell number is 105 in the experiment on HCC1569 [1] and 101 with TDF [2]. The H1.0 immunofluorescence intensity in the experiment with TDF [3] was 92.1 (inactive); with HCC1569 [4], 109 (inactive).

As for `C[N+](C)(CCCCCC[N+](C)(C)CCCN1C(=O)c2cccc3cccc(c23)C1=O)CCCN1C(=O)c2cccc3cccc(c23)C1=O.[Br-].[Br-]`, the results for the cell number in the experiment with HCC1569 [1] and with TDF [2] were 100 and 101, respectively. The values for the H1.0 immunofluorescence intensity in the experiment on TDF [3] and with HCC1569 [4] were 97.2 (inactive) and 108 (inactive), respectively.

Take `N[C@@H](Cc1ccc(F)cc1)C(=O)O` [p-Fluoro-L-phenylalanine]: the cell number is 104 in the experiment with HCC1569 [1] and 102 in the experiment on TDF [2]. For the same compound, the results for the H1.0 immunofluorescence intensity in the experiment with TDF [3] and with HCC1569 [4] were 93.4 (inactive) and 106 (inactive), respectively.

In the case of `CCCCCCCCCCCCCC=CC(O)C(CO)NC(=O)CCCCCCCCCCCCCCC` (stereo unspecified) [C16 Ceramide], the cell number in the experiment with HCC1569 [1] was 96.6; in the experiment on TDF [2] it was 95.3. The H1.0 immunofluorescence intensity is 102 (inactive) in the experiment on TDF [3] and 97.5 (inactive) with HCC1569 [4].

For `C[C@H](CCC(=O)O)[C@H]1CC[C@H]2[C@@H]3C[C@H](O)[C@@H]4C[C@H](O)CC[C@]4(C)[C@H]3CC[C@]12C` [(3alpha,5beta,6alpha)-3,6-dihydroxycholan-24-oic acid], the results for the cell number in the experiment on HCC1569 [1] and in the experiment on TDF [2] were 101 and 98.6, respectively. Also, the H1.0 immunofluorescence intensity with TDF [3] is 97.3 (inactive); in the experiment on HCC1569 [4], 106 (inactive).

For `O=C(O)Cc1nn(Cc2nc3cc(C(F)(F)F)ccc3s2)c(=O)c2ccccc12`, the cell number in the experiment on HCC1569 [1] amounted to 98.1; with TDF [2] it was 90.1. Moreover, the H1.0 immunofluorescence intensity in the experiment with TDF [3] is 93.4 (inactive); with HCC1569 [4], 97.7 (inactive).

In the case of `CCCCCC=CCC=CCCCCCCCC(=O)O` [9(E),12(E)-Octadecadienoic acid], the results for the cell number in the experiment on HCC1569 [1] and in the experiment with TDF [2] were 96.5 and 107, respectively. For the same compound, the H1.0 immunofluorescence intensity in the experiment with TDF [3] is 100 (inactive); with HCC1569 [4] it was 108 (inactive).

Turning to `CCCCCCCCCCCCCCCCOCC(CO)OC(C)=O` (stereo unspecified) [1-Hexadecyl-2-O-acetyl-glycerol], the cell number with HCC1569 [1] amounted to 106; in the experiment with TDF [2], 99.8. The H1.0 immunofluorescence intensity in the experiment with TDF [3] is 98.3 (inactive); with HCC1569 [4], 86.3 (inactive).

In the case of `O=C(O)CN(CCN(CC(=O)O)CC(=O)O)CCN(CC(=O)O)CC(=O)O` [Diethylenetriaminepentaacetic acid], the figures for the cell number in the experiment with HCC1569 [1] and with TDF [2] were 95.4 and 104, respectively. In addition, the results for the H1.0 immunofluorescence intensity in the experiment on TDF [3] and with HCC1569 [4] were 95.1 (inactive) and 94.6 (inactive), respectively.

Turning to `O=C(NC(Cc1ccccc1)C(=O)CCl)OCc1ccccc1` [Z-L-Phe chloromethyl ketone], the results for the cell number in the experiment on HCC1569 [1] and in the experiment with TDF [2] were 54.9 and 52.5, respectively. Moreover, the H1.0 immunofluorescence intensity in the experiment on TDF [3] is 120 (inactive); with HCC1569 [4], 116 (inactive).

`N#CC(=C(N)Sc1ccccc1N)c1cccc(C(O)c2ccncc2)c1` (stereo unspecified) [MEK Inhibitor I]: the figures for the cell number in the experiment with HCC1569 [1] and in the experiment on TDF [2] were 77.2 and 86.8, respectively. Further, the H1.0 immunofluorescence intensity in the experiment on TDF [3] was 98.7 (inactive); in the experiment with HCC1569 [4], 176 (active).

For the compound `NC(CO)(CO)CO.O=C(c1ccccc1)c1ccc2n1CCC2C(=O)O` (stereo unspecified) [Ketorolac tris salt], the cell number in the experiment with HCC1569 [1] came to 101; in the experiment with TDF [2], 111. For the same compound, the results for the H1.0 immunofluorescence intensity with TDF [3] and in the experiment with HCC1569 [4] were 94.5 (inactive) and 94.1 (inactive), respectively.

Take `Nc1ncnc2c1C(=O)N(c1ccc(C3CCC(CC(=O)O)CC3)cc1)CCO2` (stereo unspecified): the figures for the cell number with HCC1569 [1] and in the experiment on TDF [2] were 103 and 95.7, respectively. The H1.0 immunofluorescence intensity is 99.8 (inactive) in the experiment with TDF [3] and 98.5 (inactive) in the experiment on HCC1569 [4].

Consider `Cl.Nc1cc(Nc2ccc(S(N)(=O)=O)cc2)ncn1`, for which the cell number in the experiment on HCC1569 [1] came out at 100; in the experiment with TDF [2], 93.3. Further, the H1.0 immunofluorescence intensity with TDF [3] is 98.4 (inactive); with HCC1569 [4], 102 (inactive).

Consider `C[C@@H](O)[C@H]1C(=O)N2C(C(=O)O)=C(SCCN=CN)C[C@H]12.O`, for which the cell number with HCC1569 [1] is 101; in the experiment with TDF [2], 104. Moreover, the H1.0 immunofluorescence intensity is 99.9 (inactive) with TDF [3] and 93.3 (inactive) in the experiment with HCC1569 [4].

Consider `C[N+](C)(C)CCOC(N)=O` [Carbamylcholine], for which the cell number in the experiment with HCC1569 [1] came to 103; in the experiment on TDF [2], 107. In addition, the H1.0 immunofluorescence intensity in the experiment on TDF [3] is 93.3 (inactive); with HCC1569 [4], 99.8 (inactive).

As for `O=C(Nc1ccc([N+](=O)[O-])cc1Cl)c1cc(Cl)ccc1O` [Niclosamide], the cell number stood at 70 with HCC1569 [1] and 78.1 in the experiment on TDF [2]. Moreover, the H1.0 immunofluorescence intensity in the experiment on TDF [3] is 104 (inactive); in the experiment with HCC1569 [4], 120 (inactive).

`Cc1c2c(c(O)c3c(O)cccc13)C(=O)OC2C1C(O)C(=O)C(C(N)=O)=C(O)C1N(C)C` (racemic): the figures for the cell number in the experiment with HCC1569 [1] and in the experiment on TDF [2] were 93.9 and 93.1, respectively. Besides, the H1.0 immunofluorescence intensity is 96.4 (inactive) in the experiment with TDF [3] and 102 (inactive) in the experiment with HCC1569 [4].

Turning to `C[C@H](O)[C@H](O)[C@H]1CNc2[nH]c(N)nc(=O)c2N1.Cl.Cl`, the cell number was 103 with HCC1569 [1] and 97.2 with TDF [2]. The H1.0 immunofluorescence intensity in the experiment on TDF [3] is 92.5 (inactive); in the experiment on HCC1569 [4] it was 97 (inactive).

As for `COC(=O)NC(C(=O)NC(Cc1ccccc1)C(O)CN(Cc1ccc(-c2ccccn2)cc1)NC(=O)C(NC(=O)OC)C(C)(C)C)C(C)(C)C` (stereo unspecified) [Atazanavir], the cell number is 92.7 in the experiment with HCC1569 [1] and 79.8 in the experiment with TDF [2]. In addition, the figures for the H1.0 immunofluorescence intensity in the experiment with TDF [3] and in the experiment with HCC1569 [4] were 109 (inactive) and 103 (inactive), respectively.

Consider `COc1cc(O)c(C(=O)C=Cc2ccccc2)c(OC)c1` [Flavokawain B], for which the cell number amounted to 75.4 in the experiment on HCC1569 [1] and 81.6 with TDF [2]. In addition, the figures for the H1.0 immunofluorescence intensity in the experiment on TDF [3] and with HCC1569 [4] were 93.6 (inactive) and 124 (inactive), respectively.

For the compound `CCCCCC1OC1CC=CCC=CCC=CCCCC(=O)O` (stereo unspecified) [14,15-Epoxyeicosatrienoic acid], the values for the cell number with HCC1569 [1] and in the experiment with TDF [2] were 103 and 112, respectively. Also, the H1.0 immunofluorescence intensity was 103 (inactive) with TDF [3] and 94.8 (inactive) with HCC1569 [4].

Take `COc1cc(Br)c(S(=O)(=O)Nc2ccc(Cl)c(O[C@@H]3CCN(C)C3)c2)cc1OC`: the cell number with HCC1569 [1] turned out to be 83.2; with TDF [2], 82.9. The H1.0 immunofluorescence intensity was 94.8 (inactive) with TDF [3] and 137 (inactive) in the experiment on HCC1569 [4].

In the case of `CCCCC(C)(C)C(O)C=CC1C(O)CC(=O)C1CC=CCCCC(=O)O` (stereo unspecified) [16,16-Dimethyl-prostaglandin E2], the results for the cell number in the experiment on HCC1569 [1] and with TDF [2] were 100 and 110, respectively. Besides, the results for the H1.0 immunofluorescence intensity in the experiment on TDF [3] and in the experiment with HCC1569 [4] were 94.7 (inactive) and 109 (inactive), respectively.
